Screening results deposited in PubChem BioAssay by National Center for Advancing Translational Sciences (NCATS).
GLP1R inv ag = qHTS of GLP-1 Receptor Inverse Agonists (Inhibition Mode). Glucagon-like peptide 1 receptor (Homo sapiens), P43220. HEK293 GLP-1R CRE-luciferase, luminescence, 24 h; GLP-1R form is constitutively active. Potency, µM (top dose mostly 38.3 µM), for the others: at the top dose activity change, negative = inhibition, hits mostly inhibitors. actives 1.6% (n = 410,000); also: % is scaled to controls: 0 for no effect and ±100 for the full control effect; nearly all actives have a fitted effect of over 55% in size
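Assay principle: reduced luminescence from a cAMP-responsive reporter in HEK293 cells co-expressing a constitutively active GLP-1R. Conditions: 24 hr compound incubation, 37 deg C, 5% CO2.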
GLP-1R agonist = qHTS of GLP-1 Receptor Agonists; Glucagon-like peptide 1 receptor (Homo sapiens), P43220; HEK293 GLP-1R CRE-luciferase, luminescence, 4-6 h; cells express a hypersensitive GLP-1R form; Potency, µM (series often up to 45.6 µM), without a hit: top-dose activation, most hits filed as activators; actives 0.007% (n = 380,000); AID 624172, 2012; also: % of control where 0% means no effect
RORg inh = qHTS for inhibitors of ROR gamma transcriptional activity; actives 5.4% (n = 310,000); Drosophila S2 Gal4-RORgamma UAS-luciferase reporter, 20 h; Potency, µM (series often up to 53.6 µM), inactives show at the top dose activity change, negative = inhibition, most hits filed as inhibitors; Nuclear receptor ROR-gamma (Mus musculus), P51450; also: % is scaled to controls: 0 for no effect and ±100 for the full control effect; nearly all actives have a fitted effect of over 60% in size
Target sequence (P51450 whole entry, looked up, the tested form may be a part): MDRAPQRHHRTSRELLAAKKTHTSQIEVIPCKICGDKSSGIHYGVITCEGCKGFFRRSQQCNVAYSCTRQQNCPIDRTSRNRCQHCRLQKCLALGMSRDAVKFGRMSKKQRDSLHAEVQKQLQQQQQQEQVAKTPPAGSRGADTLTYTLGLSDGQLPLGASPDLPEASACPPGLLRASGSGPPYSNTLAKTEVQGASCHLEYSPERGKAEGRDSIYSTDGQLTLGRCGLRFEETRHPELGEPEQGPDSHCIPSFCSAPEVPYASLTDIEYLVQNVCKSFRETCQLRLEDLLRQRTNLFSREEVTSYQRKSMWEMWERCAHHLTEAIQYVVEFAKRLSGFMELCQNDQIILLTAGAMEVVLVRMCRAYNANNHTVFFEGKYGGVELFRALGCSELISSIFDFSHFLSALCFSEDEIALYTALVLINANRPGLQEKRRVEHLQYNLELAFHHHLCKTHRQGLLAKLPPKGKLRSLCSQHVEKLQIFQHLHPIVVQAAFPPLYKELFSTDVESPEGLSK
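Drosophila Schneider cells stably carrying a metallothionein-driven Gal4 DBD–ROR gamma fusion and a UAS-Photinus luciferase reporter were exposed to compound for 1 hr, then induced with copper sulfate (700 uM final) for 20 hr at ambient temperature before luminescence reading.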
GLP1R cytotox = qHTS of GLP-1 Receptor Inverse Agonists: Cytotox Screen; HEK293 cAMP-luciferase reporter cells, luminescence, 24 h; Potency, µM (doses to about 38.3 µM), without a hit: at the highest dose activity change, negative = inhibition, most hits filed as inhibitors; actives 0.13% (n = 410,000);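 also: loss of luciferase light is scored as toxicity; % is scaled to controls: 0 for no effect and ±100 for the full control effect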
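MLSMR compounds, 24 hr on cells at 37 deg C/5% CO2; luminescence after luciferase reagent (12 min RT). Inhibition counted as the undesired cytotoxic outcome.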
Gal4-VP16 FLuc = VP16 counterscreen qHTS for inhibitors of ROR gamma transcriptional activity; Drosophila S2 Gal4-VP16 UAS-luciferase, luminescence, 20 h; Potency, µM (doses to about 53.6 µM), without a hit: top-dose activity, negative = inhibition, most hits filed as inhibitors; actives 3.5% (n = 310,000);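 also: Gal4-VP16 expression switched on by copper sulfate through the metallothionein promoter; % is scaled to controls: 0 for no effect and ±100 for the full control effect; nearly all actives have a fitted effect of over 50% in size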
An asterisk follows results filed as active; [ ] = another dose, or the depositor's remark. Only some compounds are listed: those with a hit (about 5.9% of all), similar ones and a draw of the others. Calls follow the shape of the dose curve; as a rule, active = well fitted curve in the direction sought with a large enough effect; inconclusive = small, poorly fitted or top-dose-only effect, or another doubt; inactive = no such curve, though single readings can be large; an effect the other way counts as inactive or inconclusive. Potency is read from the fitted curve at half-maximal effect.

`COc1ccc2c(c1)C(=O)CC(c1ccc(OC)c(OC)c1)O2` (stereo not given) gave GLP1R inv ag 19.3%, GLP-1R agonist -1.1%, RORg inh 1.7%[1.91 µM], GLP1R cytotox 2.3% and Gal4-VP16 FLuc -7.1%.
For NNC(=S)NCc1ccccc1 the results were GLP1R inv ag inconclusive, GLP-1R agonist 0.3%, RORg inh 2.82µM*, GLP1R cytotox inconclusive and Gal4-VP16 FLuc 10µM*.
`CC1(C)C2CC=C(/C=N/NC(=S)NCCc3ccccc3)C1C2` (stereo not given) gave GLP1R inv ag inconclusive, GLP-1R agonist 19.9%, RORg inh 2µM*, GLP1R cytotox inconclusive and Gal4-VP16 FLuc 7.08µM*.
CCN1CCCC1Cn1c(-c2ccccc2)nc2c(N3CCOCC3)nc(C)nc21 (stereo not given) was read as RORg inh -11.3% and Gal4-VP16 FLuc 0.3%.
OCC1OC(/C=C\c2ccccc2)C=CC1Oc1ccc2c(c1)OCO2 (stereo not given) was read as RORg inh 33.4%[10 µM] and Gal4-VP16 FLuc 7.7%[10 µM].
`COc1cccc(C(=O)NC(=S)NCc2ccco2)c1` gave GLP1R inv ag 15.7%, GLP-1R agonist 6.9%, RORg inh 14.1µM*, GLP1R cytotox 2.7% and Gal4-VP16 FLuc inconclusive.
Screening COc1cc(Cl)c(C)cc1NC(=O)CCc1nc2cccnc2n1-c1ccccc1 returned GLP1R inv ag 12.4% and GLP1R cytotox -13.5%.
Screening CNc1nc(-c2ccccc2)[n+](-c2ccc(C)cc2)s1 returned GLP1R inv ag 29.8%, GLP-1R agonist 4.0%, RORg inh 7.94µM*, GLP1R cytotox 6.9% and Gal4-VP16 FLuc 7.08µM*.
`COc1ccc(-c2csc(N(CCCN(C)C)C(=O)c3ccc(C)cc3)n2)cc1` gave GLP1R inv ag 3.98µM*, GLP-1R agonist 2.2%, RORg inh 0.6%, GLP1R cytotox -21.8% and Gal4-VP16 FLuc -8.3%.
For Cc1ccccc1-n1c(C)cc(/C=N/NC(=O)c2ccncc2)c1C the results were GLP1R inv ag 0.0%, GLP-1R agonist 16.6%, RORg inh 2.82µM*, GLP1R cytotox 7.7% and Gal4-VP16 FLuc 10µM*.
Screening O=C1c2c(O)cc(O)cc2O[C@H](c2ccc(O)c(O)c2)C1O (stereo not given in full) returned RORg inh -1.6% and Gal4-VP16 FLuc -2.9%.
For C=CC[C@@H]1C=C[C@H](Oc2ccc(C)cc2)[C@H](COC(=O)NCc2cccc3ccccc23)O1 the results were RORg inh 17.6%[10 µM] and Gal4-VP16 FLuc 31.3%[10 µM].
`C/C=C/c1ccc(OCCCCN2CC(C)CC(C)C2)c(OC)c1` (stereo not given) gave GLP1R inv ag 11.2µM*, GLP-1R agonist -0.6%, RORg inh 0.9%, GLP1R cytotox inconclusive and Gal4-VP16 FLuc 6.8%.
Screening O=C1NC(Nc2nccs2)(C(F)(F)F)C(=O)N1CCc1ccccc1 (stereo not given) returned GLP1R inv ag inconclusive, GLP-1R agonist -0.2%, RORg inh 12.6µM*, GLP1R cytotox 11.0% and Gal4-VP16 FLuc inconclusive.
For CCCNC(=S)Nc1ccc(CC(=O)OC)cc1 the results were GLP1R inv ag 10.1%, GLP-1R agonist -0.7%, RORg inh -40.3%, GLP1R cytotox 17.9% and Gal4-VP16 FLuc 6.8%.
Screening Cc1cccc(OCc2n[nH]c(=S)n2Cc2ccccc2)c1 returned GLP1R inv ag -27.4%, GLP-1R agonist 6.0%, RORg inh 2µM*, GLP1R cytotox -4.2% and Gal4-VP16 FLuc inconclusive.
CCOC(=O)/C=C/CCCC=O was read as RORg inh 12.6% and Gal4-VP16 FLuc 4.8%.
COC(=O)Cc1ccc(NC(=S)N2CCN(c3ccccn3)CC2)cc1 was read as GLP1R inv ag -12.1%, GLP-1R agonist 0.0%, RORg inh 15.2%, GLP1R cytotox -31.1% and Gal4-VP16 FLuc -3.9%.
Screening S=c1[nH]nc(-c2ccc(Cl)cc2)n1/N=C/c1cccs1 returned GLP1R inv ag 17.4%, GLP-1R agonist 8.0%, RORg inh 3.55µM*, GLP1R cytotox 2.7% and Gal4-VP16 FLuc -20.0%.
Screening CCOC(=O)c1cccc(NC(=O)C2CCN(S(=O)(=O)c3ccc4c(c3)oc(=O)n4C)CC2)c1 returned GLP1R inv ag 0.0%, GLP-1R agonist 3.5% and GLP1R cytotox 1.8%.
`O=C(NC1CCCCC1)c1cc(Nc2cccc(C(F)(F)F)c2)nc2ccccc12` gave GLP1R inv ag -21.0% and GLP1R cytotox 3.2%.
`COc1ccc(/C=N/N2CCN(c3ccc(Cl)cc3)CC2)cc1` gave GLP1R inv ag 6.5%, GLP-1R agonist 0.0%, RORg inh -12.1%[1.91 µM], GLP1R cytotox 24.5% and Gal4-VP16 FLuc -0.6%.
Screening Cc1ccc(C(=O)/C=C/C(=O)O)cc1 returned GLP1R inv ag inconclusive, GLP-1R agonist -4.4%, RORg inh 11.2µM*, GLP1R cytotox -15.2% and Gal4-VP16 FLuc 7.94µM*.
`Cc1ccc(CNC(=O)c2ccc3c(c2)N(Cc2cccc(C)c2)C(=O)CS3)cc1` gave GLP1R inv ag inconclusive, GLP-1R agonist -0.3% and GLP1R cytotox -0.8%.
Cc1cn(C2CC3OCC(NC(=O)C4CCCN4C(=O)OC(C)(C)C)C3O2)c(=O)[nH]c1=O (stereo not given) was read as RORg inh 0.4% and Gal4-VP16 FLuc 1.2%.
`CCOC(=O)C(NCc1ccccn1)(NC(=O)c1cccnc1)C(F)(F)F` (stereo not given) gave GLP1R inv ag 9.3%, GLP-1R agonist 8.6%, RORg inh 15.8µM*, GLP1R cytotox -9.6% and Gal4-VP16 FLuc 0.9%.
For CCN(CC)C(=O)CSc1nc2sc3c(c2c(=O)n1CCOC)CCC3 the results were GLP1R inv ag 0.9%, GLP-1R agonist -3.8%, RORg inh 1.4%[1.91 µM], GLP1R cytotox 1.7% and Gal4-VP16 FLuc 5.4%.
Screening O=C(Nc1ccncc1)c1ccc(Cl)c(S(=O)(=O)N2CCc3ccccc32)c1 returned GLP1R inv ag inconclusive, GLP-1R agonist 18.8% and GLP1R cytotox -28.3%.
